TrxR1 substrate – is turned over as a substrate by rat TrxR1; O89049; purified TrxR1 substrate turnover, NADPH consumption readout; Potency, µM (series often up to 114 µM); 390,000 compounds, 0.01% hits; note: nearly all actives have a fitted effect of over 50% in size
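Rat TrxR1, dispensed at 90 nM, was prereduced with 400 uM NADPH (final) for 5 min at ~22 deg C, then incubated with compound 15 min before 400 uM selenite. A first-read NADPH fluorescence drop versus no-compound background flagged substrates.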
rTrxR1 inhibitor – inhibitors of rat thioredoxin reductase 1 | O89049 | recombinant rTrxR1, NADPH fluorescence consumption, selenite substrate | Potency, µM (doses to about 114 µM), usual class: inhibitors | 390,000 compounds, 1% hits | AID 588453; note: nearly all actives have a fitted effect of over 65% in size
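Rat TrxR1 (90 nM in the dispensed reagent) was pre-reduced with 400 uM NADPH for 5 min at room temperature, then incubated with compound for 15 min. After 400 uM selenite was added, NADPH fluorescence (Ex 340/Em 450 nm) was followed for 8 min.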
PLK1 PBD inh – blocks phosphopeptide binding to human PLK1 polo-box domain; P53350; Plk1 PBD binding of FITC phosphopeptide, fluorescence polarization; Potency, µM, actives largely listed as inhibitors; 360,000 compounds, 2.8% hits; AID 720504; note: series mostly up to about 57 µM; nearly all actives have a fitted effect of over 65% in size
Sfp PPTase inh – inhibitors of Bacillus subtilis Sfp phosphopantetheinyl transferase; Q9F4F7; Biochemical Sfp PPTase activity, qHTS; Potency, µM, most hits filed as inhibitors; 310,000 compounds, 3.5% hits; AID 1490;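 note: the enzyme is Sfp with the accession as filed and its product quenches rhodamine fluorescence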
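Compounds were incubated with enzyme (final 15 nM) for 15 min at room temperature before substrate addition started the reaction. Fluorescence at 525 nm excitation, 598 nm emission was recorded immediately and after 30 minutes.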
mIDH1 inhibitor – human IDH1 R132H inhibition | O75874 | 390,000 compounds, 0.093% hits | AID 602179 | IDH1-R132H enzyme, NADPH consumption, diaphorase/resazurin fluorescence | Potency, µM (doses to about 76.6 µM), most hits filed as inhibitors; note: nearly all actives have a fitted effect of over 65% in size
Target sequence (O75874 whole entry R132H, stated change not applied): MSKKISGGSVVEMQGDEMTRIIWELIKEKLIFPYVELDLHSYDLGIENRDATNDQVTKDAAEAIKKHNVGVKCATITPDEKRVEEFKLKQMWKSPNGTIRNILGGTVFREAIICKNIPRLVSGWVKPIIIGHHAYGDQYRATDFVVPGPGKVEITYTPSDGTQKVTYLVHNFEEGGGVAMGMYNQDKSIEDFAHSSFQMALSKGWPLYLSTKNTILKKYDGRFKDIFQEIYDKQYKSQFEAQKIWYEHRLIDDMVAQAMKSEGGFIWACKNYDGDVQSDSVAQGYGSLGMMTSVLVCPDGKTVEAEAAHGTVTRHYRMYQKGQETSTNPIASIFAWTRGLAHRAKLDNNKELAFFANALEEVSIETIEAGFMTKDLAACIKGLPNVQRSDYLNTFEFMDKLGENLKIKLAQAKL
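IDH1-R132H (0.5 ug/mL dispensed) in pH 7.5 Tris buffer was preincubated 30 min with compound, then given a substrate mix of 0.016 mM NADPH and 2 mM alpha-KG for 80 min at room temperature; remaining NADPH was read by diaphorase/resazurin fluorescence.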
VDR inh – blocks the human vitamin D receptor. P11473. VDR-SRC2-3 peptide fluorescence polarization, 2 h. Potency, µM, actives largely listed as inhibitors. 400,000 compounds, 0.93% hits. AID 504847
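Compounds are added to VDR with labelled SRC2-3 coactivator peptide and held 2 h at room temperature. Inhibition of the VDR–peptide interaction is then read as a change in fluorescence polarization.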
Resorufin autofl – counter-screen for mutant IDH1 inhibitors: fluorescence interference; Resorufin detection reagent fluorescence interference, cell-free; inhibition of signal, % at 51.2 µM; 750 tested, under 10 active; AID 623980; shares compounds with mIDH1 inhibitor
IDH1 WT – selectivity of mutant IDH1 inhibitors: human wild-type IDH1. AID 623995. Potency, µM (series often up to 115 µM), hits mostly inhibitors. 750 compounds, 9% hits. shares compounds with mIDH1 inhibitor. WT IDH1 enzyme, NADPH diaphorase/resazurin fluorescence; note: nearly all actives have a fitted effect of over 55% in size
Target sequence (O75874 whole entry, looked up): as the sequence (O75874 whole entry R132H, stated change not applied) above, with H132R counted along it
IDH1 R132H conf – confirmation of human mutant IDH1 inhibitors | Potency, µM (highest dose often 76.6 µM), hits mostly inhibitors | shares compounds with mIDH1 inhibitor | IDH1 R132H enzyme, NADPH diaphorase/resazurin fluorescence | 750 compounds, 83% hits; note: nearly all actives have a fitted effect of over 50% in size
Of the large screens only hits and unclear results are named; the others gave an inactive call (follow-up assays come after a bar, where shown). Compounds with a hit are over-represented: about 5.2% of the library has one in this group of screens. Calls come from the whole dose curve; as a rule, active = well fitted curve in the direction sought with a large enough effect; inconclusive = small, poorly fitted or top-dose-only effect, or another doubt; inactive = no such curve, though single readings can be large; an effect the other way counts as inactive or inconclusive.

CCOc1ccccc1NC(=O)CN1C=NS(=O)(=O)c2ccccc21	none (no result: PLK1 PBD inh, Sfp PPTase inh)
COc1ccc(-c2c(-c3ccsc3)oc(=O)c3cc(OC)c(OC)cc23)cn1	mIDH1 inhibitor 28.2µM (no result: Sfp PPTase inh) | Resorufin autofl inactive | IDH1 WT inactive | IDH1 R132H conf 8.91µM
CC1(C)Cc2c(sc(NC(=O)C(C)(C)C)c2C#N)C(C)(C)N1	none
Cc1ncc(CO)c2c1Oc1nc(-c3ccccc3F)nc(SCC(=O)N(C)c3ccccc3)c1C2	TrxR1 substrate inconclusive, rTrxR1 inhibitor inconclusive, mIDH1 inhibitor 52.1µM | Resorufin autofl inactive | IDH1 WT inactive | IDH1 R132H conf inconclusive
CCOC(=O)c1ccc(N2C(=O)c3n[nH]c(C)c3C2c2ccccc2OC)cc1 (stereo not drawn)	mIDH1 inhibitor inconclusive (no result: PLK1 PBD inh, Sfp PPTase inh) | Resorufin autofl inactive | IDH1 WT inactive | IDH1 R132H conf 35.5µM
O=C(NC(=S)Nc1ccccc1N1CCOCC1)c1sc2ccccc2c1Cl	none
COc1cc(C(=O)NCC(c2cccnc2)N2CCc3ccccc32)cc(OC)c1OC (stereo not drawn)	none (no result: PLK1 PBD inh, Sfp PPTase inh)
COc1ccc(NC(=O)CSc2nc3ccccc3n2CC(=O)N2CCCC(C)C2)cc1 (stereo not drawn)	none (no result: PLK1 PBD inh, Sfp PPTase inh)
CCOC(=O)c1ccc(N2C(=O)c3n[nH]c(-c4ccco4)c3C2c2cccc(O)c2)cc1 (stereo not drawn)	mIDH1 inhibitor inconclusive (no result: PLK1 PBD inh, Sfp PPTase inh) | Resorufin autofl inactive | IDH1 WT inactive | IDH1 R132H conf 35.5µM
COc1ccccc1C1N=C(Nc2nc3ccccc3o2)NC2=C1C(=O)CC(C)(C)C2 (stereo not drawn)	none (no result: PLK1 PBD inh, Sfp PPTase inh, mIDH1 inhibitor)
CCOC(=O)c1ccc(N2C(=O)c3n[nH]c(-c4ccco4)c3C2c2cccc(OC)c2)cc1 (stereo not drawn)	mIDH1 inhibitor inconclusive (no result: PLK1 PBD inh, Sfp PPTase inh) | Resorufin autofl inactive | IDH1 WT inactive | IDH1 R132H conf inconclusive
O=C(CNC(=O)c1ccc(N2C(=O)c3ccccc3C2=O)cc1)OCC(=O)c1cccc2ccccc12	none
CCOC(=O)C1=CCN(S(=O)(=O)c2ccc(C)cc2)C1c1ccccc1 (stereo not drawn)	none (no result: TrxR1 substrate, rTrxR1 inhibitor, Sfp PPTase inh, mIDH1 inhibitor, VDR inh)
CCOc1cc(/C=C(\C#N)C(=O)Nc2cccc(C(=O)O)c2)cc(Br)c1OC(=O)c1ccc(OC)cc1	PLK1 PBD inh 9.47µM, Sfp PPTase inh 79.4µM, mIDH1 inhibitor 52.1µM, VDR inh 25.1µM | Resorufin autofl inactive | IDH1 WT 70.8µM | IDH1 R132H conf 31.6µM
O=C(O)CCN1C(=O)/C(=C2\C(=O)N(Cc3ccc(F)cc3)c3ccccc32)SC1=S	PLK1 PBD inh 18.9µM, mIDH1 inhibitor 9.27µM, VDR inh inconclusive | Resorufin autofl inactive | IDH1 WT inactive | IDH1 R132H conf 3.98µM
CCOC(=O)c1ccc(N2C(=O)c3n[nH]c(-c4cccs4)c3C2c2ccc(O)c(OC)c2)cc1 (stereo not drawn)	rTrxR1 inhibitor inconclusive, mIDH1 inhibitor inconclusive (no result: PLK1 PBD inh, Sfp PPTase inh) | Resorufin autofl inactive | IDH1 WT inactive | IDH1 R132H conf 14.1µM
Cc1cc(C)cc(N2C(=O)N(Cc3cc(=O)n4ccccc4n3)c3ccccc3S2(=O)=O)c1	none (no result: PLK1 PBD inh, Sfp PPTase inh)
Nc1c(C(=O)Nc2ccccc2)sc2nc3c(c(-c4ccco4)c12)CCCC3	none
COc1cc2c(-c3ccc4cc[nH]c4c3)c(-c3ccsc3)oc(=O)c2cc1OC	mIDH1 inhibitor inconclusive (no result: Sfp PPTase inh) | Resorufin autofl inactive | IDH1 WT inactive | IDH1 R132H conf 11.2µM
Cc1ccc2nc(-c3ccccc3)cn2c1	none
O=C(/C=C/c1ccccc1Cl)NCc1ccccc1	none

Screens deposited in PubChem by National Center for Advancing Translational Sciences (NCATS).
